# Data published in paper PMC7862700, “An all-to-all approach to the identification of sequence-specific readers for epigenetic DNA modifications on cytosine”.
# Experiments:
# Assay in all cases: DAPPL (digital affinity profiling via proximity ligation, sequencing); 10 mM Tris-HCl pH 7.5, 50 mM NaCl, 1 mM DTT, 4% glycerol, room temperature, 30 min; GST-TFs on glutathione beads, 16-mer random dsDNA library, 0.1% formaldehyde crosslink after washing; high values mean tight binding
# FLI1 = target: T1, FLI1 (Homo sapiens, UniProt Q01543 1-452); details: protein: recombinant; tags: N-terminal GST; dsDNA, one strand shown
# T1 sequence: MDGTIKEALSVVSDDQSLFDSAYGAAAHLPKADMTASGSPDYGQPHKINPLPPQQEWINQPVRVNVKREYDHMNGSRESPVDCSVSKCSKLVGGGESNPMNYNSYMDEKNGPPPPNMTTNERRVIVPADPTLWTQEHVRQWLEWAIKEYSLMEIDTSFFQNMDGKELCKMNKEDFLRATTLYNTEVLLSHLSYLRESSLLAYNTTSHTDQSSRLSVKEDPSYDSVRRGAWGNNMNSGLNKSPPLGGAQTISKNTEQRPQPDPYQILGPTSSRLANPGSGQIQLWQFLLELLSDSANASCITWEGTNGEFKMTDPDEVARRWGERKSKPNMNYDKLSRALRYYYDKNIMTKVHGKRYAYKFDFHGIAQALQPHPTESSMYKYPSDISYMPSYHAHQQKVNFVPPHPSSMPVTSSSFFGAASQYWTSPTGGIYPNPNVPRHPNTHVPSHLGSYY
# Summary of the method: (§1)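 Human transcription factors carrying a GST fusion were produced in yeast, bound to glutathione beads, tagged with DNA barcodes and pooled together with a tag-only sample. Each pool was held with 200 nmole of a random double-stranded 16-mer DNA library in Tris/NaCl/DTT/glycerol buffer for 30 min at room temperature, then washed, crosslinked in 0.1% formaldehyde, proximity-ligated with BsaI/T4 ligase (1 h, 37 °C), PCR-amplified and sequenced on an Illumina NextSeq500. Binding signal is the read frequency of each hexamer for a given factor divided by its frequency in the tag-only sample.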
# ELK1 = target: T2, ELK1 (Homo sapiens, UniProt P19419 1-428); details: protein: recombinant; tags: N-terminal GST; dsDNA, one strand shown
# T2 sequence: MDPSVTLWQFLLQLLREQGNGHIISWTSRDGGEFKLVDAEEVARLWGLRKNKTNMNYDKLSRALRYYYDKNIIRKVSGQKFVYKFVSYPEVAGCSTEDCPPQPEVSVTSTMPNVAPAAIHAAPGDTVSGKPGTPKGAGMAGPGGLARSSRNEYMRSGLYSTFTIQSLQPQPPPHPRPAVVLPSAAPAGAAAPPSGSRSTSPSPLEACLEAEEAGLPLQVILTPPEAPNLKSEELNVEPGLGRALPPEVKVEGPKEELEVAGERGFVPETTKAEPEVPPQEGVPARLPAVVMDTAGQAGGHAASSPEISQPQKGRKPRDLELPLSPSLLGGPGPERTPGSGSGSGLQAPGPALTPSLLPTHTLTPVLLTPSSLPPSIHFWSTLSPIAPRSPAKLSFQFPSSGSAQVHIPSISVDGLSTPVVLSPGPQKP
# Summary of the method: as §1
# GABPA = target: T3, GABPA (Homo sapiens, UniProt Q06546 1-454); details: protein: recombinant; tags: N-terminal GST; dsDNA, one strand shown
# T3 sequence: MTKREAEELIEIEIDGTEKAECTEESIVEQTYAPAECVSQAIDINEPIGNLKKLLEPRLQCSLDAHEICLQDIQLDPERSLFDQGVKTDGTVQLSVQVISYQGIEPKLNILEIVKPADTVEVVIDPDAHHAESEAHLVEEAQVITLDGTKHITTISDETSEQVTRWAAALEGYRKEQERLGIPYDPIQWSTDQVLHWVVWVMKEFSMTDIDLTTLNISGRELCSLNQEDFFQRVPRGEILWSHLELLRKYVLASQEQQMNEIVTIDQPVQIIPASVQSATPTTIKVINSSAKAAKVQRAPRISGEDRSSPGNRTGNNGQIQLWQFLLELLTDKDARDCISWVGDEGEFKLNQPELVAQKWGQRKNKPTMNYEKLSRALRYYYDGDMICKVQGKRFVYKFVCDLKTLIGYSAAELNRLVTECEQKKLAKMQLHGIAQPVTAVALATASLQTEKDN
# Summary of the method: as §1
# ERG = target: T4, ERG (Homo sapiens, UniProt P11308 1-479); details: protein: recombinant; tags: N-terminal GST; dsDNA, one strand shown
# T4 sequence: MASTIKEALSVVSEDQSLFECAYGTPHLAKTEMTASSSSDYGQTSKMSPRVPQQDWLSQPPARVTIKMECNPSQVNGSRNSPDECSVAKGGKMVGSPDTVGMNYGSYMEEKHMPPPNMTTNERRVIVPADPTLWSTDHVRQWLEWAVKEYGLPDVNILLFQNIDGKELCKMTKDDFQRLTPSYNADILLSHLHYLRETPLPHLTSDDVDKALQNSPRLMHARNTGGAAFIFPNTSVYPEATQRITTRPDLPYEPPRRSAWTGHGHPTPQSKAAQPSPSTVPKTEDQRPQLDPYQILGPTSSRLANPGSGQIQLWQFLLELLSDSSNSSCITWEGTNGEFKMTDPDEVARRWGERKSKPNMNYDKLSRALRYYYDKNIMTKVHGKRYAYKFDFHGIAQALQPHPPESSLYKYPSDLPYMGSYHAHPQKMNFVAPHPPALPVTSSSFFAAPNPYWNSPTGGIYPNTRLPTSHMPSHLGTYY
# Summary of the method: as §1
# ELF1 = ELF1 (Homo sapiens, UniProt P32519 1-619); details: protein: recombinant; tags: N-terminal GST; dsDNA, one strand shown
# Sequence of ELF1 (P32519 whole entry): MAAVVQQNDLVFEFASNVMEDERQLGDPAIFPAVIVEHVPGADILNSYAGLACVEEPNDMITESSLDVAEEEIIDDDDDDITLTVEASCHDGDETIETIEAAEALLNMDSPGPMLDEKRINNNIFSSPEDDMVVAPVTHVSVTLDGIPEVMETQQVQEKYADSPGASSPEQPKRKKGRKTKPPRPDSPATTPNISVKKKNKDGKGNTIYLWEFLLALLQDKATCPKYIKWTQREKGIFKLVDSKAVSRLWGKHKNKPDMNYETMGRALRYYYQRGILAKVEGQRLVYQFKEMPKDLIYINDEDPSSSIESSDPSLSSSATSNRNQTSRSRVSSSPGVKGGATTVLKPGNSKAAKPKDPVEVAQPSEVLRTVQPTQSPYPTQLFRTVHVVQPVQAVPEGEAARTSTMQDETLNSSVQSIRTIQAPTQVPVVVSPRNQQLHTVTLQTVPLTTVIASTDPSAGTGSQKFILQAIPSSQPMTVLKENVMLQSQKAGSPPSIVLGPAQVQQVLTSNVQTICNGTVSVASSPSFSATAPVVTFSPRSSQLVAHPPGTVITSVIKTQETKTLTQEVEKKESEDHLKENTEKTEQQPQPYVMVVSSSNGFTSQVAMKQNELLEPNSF
# Summary of the method: as §1
# EHF = target: T5, EHF (Homo sapiens, UniProt Q9NZC4 1-300); details: protein: recombinant; tags: N-terminal GST; dsDNA, one strand shown
# T5 sequence: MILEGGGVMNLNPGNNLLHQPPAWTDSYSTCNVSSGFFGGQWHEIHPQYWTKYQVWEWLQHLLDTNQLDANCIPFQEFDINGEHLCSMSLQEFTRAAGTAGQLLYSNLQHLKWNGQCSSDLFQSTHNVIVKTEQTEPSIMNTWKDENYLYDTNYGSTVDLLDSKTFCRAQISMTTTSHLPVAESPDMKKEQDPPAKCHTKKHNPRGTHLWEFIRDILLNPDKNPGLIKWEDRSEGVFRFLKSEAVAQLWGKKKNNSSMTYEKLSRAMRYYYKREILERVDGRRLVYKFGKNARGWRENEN
# Summary of the method: as §1
# SPI1 = SPI1 (Homo sapiens, UniProt P17947 1-270); details: protein: recombinant; tags: N-terminal GST; dsDNA, one strand shown
# Summary of the method: as §1
# SPIB = SPIB (Homo sapiens, UniProt Q01892 1-262); details: protein: recombinant; tags: N-terminal GST; dsDNA, one strand shown
# Sequence of SPIB (Q01892 whole entry): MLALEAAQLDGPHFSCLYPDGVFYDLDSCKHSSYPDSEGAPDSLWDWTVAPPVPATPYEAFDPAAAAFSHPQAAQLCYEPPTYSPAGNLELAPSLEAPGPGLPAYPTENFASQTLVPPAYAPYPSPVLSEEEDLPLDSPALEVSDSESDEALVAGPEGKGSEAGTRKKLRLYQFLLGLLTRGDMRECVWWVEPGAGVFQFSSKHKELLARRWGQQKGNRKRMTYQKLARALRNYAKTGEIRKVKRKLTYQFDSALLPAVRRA
# Summary of the method: as §1
# ELK3 = target: T6, ELK3 (Homo sapiens, UniProt P41970 1-407); details: protein: recombinant; tags: N-terminal GST; dsDNA, one strand shown
# T6 sequence: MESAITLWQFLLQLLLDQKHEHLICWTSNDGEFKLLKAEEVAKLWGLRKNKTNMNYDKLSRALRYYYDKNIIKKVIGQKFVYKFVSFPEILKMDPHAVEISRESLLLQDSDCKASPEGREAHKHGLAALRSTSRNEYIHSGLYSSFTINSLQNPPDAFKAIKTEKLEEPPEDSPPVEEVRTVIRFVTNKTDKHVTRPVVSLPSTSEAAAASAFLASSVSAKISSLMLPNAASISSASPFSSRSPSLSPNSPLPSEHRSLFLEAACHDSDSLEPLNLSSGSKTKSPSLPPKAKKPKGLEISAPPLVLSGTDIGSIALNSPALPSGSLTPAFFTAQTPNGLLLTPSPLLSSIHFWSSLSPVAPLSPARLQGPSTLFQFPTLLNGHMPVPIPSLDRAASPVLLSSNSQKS
# Summary of the method: as §1
# FEV = target: T7, FEV (Homo sapiens, UniProt Q99581 1-238); details: protein: recombinant; tags: N-terminal GST; dsDNA, one strand shown
# T7 sequence: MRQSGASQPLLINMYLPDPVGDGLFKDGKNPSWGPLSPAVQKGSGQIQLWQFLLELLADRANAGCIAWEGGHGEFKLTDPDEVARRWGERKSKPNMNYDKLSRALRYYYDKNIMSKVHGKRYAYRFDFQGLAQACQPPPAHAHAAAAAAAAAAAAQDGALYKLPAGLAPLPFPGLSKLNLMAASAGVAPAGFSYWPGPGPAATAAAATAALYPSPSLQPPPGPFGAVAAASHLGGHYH
# Summary of the method: as §1
# ETV5 = ETV5 (Homo sapiens, UniProt P41161 1-510); details: protein: recombinant; tags: N-terminal GST; dsDNA, one strand shown
# Sequence of ETV5 (P41161 whole entry): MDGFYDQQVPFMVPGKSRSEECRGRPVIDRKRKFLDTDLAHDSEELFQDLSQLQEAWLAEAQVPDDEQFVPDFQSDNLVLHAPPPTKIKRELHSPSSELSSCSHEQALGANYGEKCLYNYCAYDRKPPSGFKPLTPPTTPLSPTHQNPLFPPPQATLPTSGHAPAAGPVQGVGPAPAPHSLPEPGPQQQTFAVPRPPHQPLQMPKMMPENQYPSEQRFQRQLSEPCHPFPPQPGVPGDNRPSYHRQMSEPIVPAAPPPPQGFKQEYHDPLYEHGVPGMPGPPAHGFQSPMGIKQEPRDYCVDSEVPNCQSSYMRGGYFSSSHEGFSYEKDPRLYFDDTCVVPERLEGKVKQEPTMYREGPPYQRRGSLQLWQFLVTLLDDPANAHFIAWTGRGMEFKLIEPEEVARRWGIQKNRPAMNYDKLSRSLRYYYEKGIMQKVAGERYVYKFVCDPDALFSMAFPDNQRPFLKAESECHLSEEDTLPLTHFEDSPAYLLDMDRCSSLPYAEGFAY
# Summary of the method: as §1
# HSF1 = HSF1 (Homo sapiens, UniProt Q00613 1-529); details: protein: recombinant; tags: N-terminal GST; chain copies: 3; dsDNA, one strand shown
# Sequence of HSF1 (Q00613 whole entry): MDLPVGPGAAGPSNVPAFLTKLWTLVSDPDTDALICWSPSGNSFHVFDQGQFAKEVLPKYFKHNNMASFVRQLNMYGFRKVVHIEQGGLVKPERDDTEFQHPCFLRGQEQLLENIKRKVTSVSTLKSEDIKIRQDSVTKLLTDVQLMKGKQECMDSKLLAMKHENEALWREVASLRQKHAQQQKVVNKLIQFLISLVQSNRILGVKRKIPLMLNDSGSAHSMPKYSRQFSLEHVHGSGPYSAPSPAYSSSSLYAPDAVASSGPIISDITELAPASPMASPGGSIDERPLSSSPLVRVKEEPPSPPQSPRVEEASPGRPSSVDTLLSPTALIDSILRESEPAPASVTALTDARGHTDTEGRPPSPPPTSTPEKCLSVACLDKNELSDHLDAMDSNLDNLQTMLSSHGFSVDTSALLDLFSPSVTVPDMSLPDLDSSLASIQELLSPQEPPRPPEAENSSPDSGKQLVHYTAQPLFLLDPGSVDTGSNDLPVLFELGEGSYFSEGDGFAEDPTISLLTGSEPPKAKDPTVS
# Summary of the method: as §1
# SPIC = target: T8, SPIC (Homo sapiens, UniProt Q8N5J4 1-248); details: protein: recombinant; tags: N-terminal GST; dsDNA, one strand shown
# T8 sequence: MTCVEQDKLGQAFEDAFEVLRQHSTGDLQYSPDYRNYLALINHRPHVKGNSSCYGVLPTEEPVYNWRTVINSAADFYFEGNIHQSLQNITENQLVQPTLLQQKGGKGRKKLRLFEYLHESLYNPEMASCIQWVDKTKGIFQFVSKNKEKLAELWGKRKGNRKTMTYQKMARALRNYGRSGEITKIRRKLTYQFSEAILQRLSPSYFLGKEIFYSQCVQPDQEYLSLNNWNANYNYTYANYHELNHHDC
# Summary of the method: as §1
# ELF4 = ELF4 (Homo sapiens, UniProt Q99607 1-663); details: protein: recombinant; tags: N-terminal GST; dsDNA, one strand shown
# Sequence of ELF4 (Q99607 whole entry): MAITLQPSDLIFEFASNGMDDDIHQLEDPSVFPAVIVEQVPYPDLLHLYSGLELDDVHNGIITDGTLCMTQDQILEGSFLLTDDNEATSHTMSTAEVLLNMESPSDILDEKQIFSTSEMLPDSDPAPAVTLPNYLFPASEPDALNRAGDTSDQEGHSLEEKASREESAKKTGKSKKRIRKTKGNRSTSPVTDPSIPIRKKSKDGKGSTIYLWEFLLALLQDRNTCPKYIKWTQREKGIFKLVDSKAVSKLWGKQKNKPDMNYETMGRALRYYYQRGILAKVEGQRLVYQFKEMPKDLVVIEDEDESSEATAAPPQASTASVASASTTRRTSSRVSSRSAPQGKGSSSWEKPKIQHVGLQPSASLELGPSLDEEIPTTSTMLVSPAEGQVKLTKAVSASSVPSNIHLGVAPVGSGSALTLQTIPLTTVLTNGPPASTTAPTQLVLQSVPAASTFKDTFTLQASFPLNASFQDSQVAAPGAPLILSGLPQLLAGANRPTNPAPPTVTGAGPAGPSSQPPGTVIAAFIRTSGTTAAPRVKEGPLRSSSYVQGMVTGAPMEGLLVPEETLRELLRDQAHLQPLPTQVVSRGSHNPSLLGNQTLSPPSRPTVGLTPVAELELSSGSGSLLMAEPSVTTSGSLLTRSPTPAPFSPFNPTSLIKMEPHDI
# Summary of the method: as §1
# ELK4 = target: T9, ELK4 (Homo sapiens, UniProt P28324-2 1-405); details: protein: recombinant; tags: N-terminal GST; dsDNA, one strand shown
# T9 sequence: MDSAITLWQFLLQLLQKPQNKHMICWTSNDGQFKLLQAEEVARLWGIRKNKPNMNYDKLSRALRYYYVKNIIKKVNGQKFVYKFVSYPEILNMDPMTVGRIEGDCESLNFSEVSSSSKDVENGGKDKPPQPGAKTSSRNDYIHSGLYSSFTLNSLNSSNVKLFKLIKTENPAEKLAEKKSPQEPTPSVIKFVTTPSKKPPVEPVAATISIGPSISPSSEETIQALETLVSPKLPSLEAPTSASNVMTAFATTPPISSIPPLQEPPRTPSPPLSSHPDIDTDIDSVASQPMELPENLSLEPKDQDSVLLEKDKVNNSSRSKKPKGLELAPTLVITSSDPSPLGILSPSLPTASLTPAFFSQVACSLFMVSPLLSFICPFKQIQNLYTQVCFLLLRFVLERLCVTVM
# Summary of the method: as §1
# ETV2 = target: T10, ETV2 (Homo sapiens, UniProt O00321 1-342); details: protein: recombinant; tags: N-terminal GST; dsDNA, one strand shown
# T10 sequence: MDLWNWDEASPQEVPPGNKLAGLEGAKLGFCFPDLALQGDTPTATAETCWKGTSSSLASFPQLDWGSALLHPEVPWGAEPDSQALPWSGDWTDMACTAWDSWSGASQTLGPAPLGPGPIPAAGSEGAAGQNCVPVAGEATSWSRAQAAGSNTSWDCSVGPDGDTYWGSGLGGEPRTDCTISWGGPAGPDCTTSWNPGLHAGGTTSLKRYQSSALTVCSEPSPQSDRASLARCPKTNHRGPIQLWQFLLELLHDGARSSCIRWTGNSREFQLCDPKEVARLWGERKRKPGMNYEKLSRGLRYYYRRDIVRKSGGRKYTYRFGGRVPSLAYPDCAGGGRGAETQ
# Summary of the method: as §1
# ELF3 = target: T11, ELF3 (Homo sapiens, UniProt P78545 1-371); details: protein: recombinant; tags: N-terminal GST; dsDNA, one strand shown
# T11 sequence: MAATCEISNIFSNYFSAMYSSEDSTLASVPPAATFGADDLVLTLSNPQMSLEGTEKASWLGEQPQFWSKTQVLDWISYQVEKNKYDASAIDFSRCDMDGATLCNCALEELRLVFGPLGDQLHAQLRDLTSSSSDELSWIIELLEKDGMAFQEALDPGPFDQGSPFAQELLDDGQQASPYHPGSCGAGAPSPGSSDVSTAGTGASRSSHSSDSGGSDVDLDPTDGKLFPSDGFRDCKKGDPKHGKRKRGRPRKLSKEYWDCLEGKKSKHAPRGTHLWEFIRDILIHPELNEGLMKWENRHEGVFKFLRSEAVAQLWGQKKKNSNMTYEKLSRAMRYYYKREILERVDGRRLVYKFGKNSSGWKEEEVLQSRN
# Summary of the method: as §1
# CRX = CRX (Homo sapiens, UniProt O43186 1-299); details: protein: recombinant; tags: N-terminal GST; dsDNA, one strand shown
# Sequence of CRX (O43186 whole entry): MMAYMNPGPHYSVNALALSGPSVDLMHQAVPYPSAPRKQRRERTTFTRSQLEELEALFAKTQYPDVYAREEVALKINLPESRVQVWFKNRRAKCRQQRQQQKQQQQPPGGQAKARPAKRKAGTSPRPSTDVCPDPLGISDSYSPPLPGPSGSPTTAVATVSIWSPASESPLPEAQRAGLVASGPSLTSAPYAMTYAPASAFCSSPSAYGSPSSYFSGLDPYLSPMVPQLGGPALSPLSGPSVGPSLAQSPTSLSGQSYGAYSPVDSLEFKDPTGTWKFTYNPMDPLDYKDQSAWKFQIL
# Summary of the method: as §1
# ETV1 = ETV1 (Homo sapiens, UniProt P50549 1-477); details: protein: recombinant; tags: N-terminal GST; dsDNA, one strand shown
# Sequence of ETV1 (P50549 whole entry): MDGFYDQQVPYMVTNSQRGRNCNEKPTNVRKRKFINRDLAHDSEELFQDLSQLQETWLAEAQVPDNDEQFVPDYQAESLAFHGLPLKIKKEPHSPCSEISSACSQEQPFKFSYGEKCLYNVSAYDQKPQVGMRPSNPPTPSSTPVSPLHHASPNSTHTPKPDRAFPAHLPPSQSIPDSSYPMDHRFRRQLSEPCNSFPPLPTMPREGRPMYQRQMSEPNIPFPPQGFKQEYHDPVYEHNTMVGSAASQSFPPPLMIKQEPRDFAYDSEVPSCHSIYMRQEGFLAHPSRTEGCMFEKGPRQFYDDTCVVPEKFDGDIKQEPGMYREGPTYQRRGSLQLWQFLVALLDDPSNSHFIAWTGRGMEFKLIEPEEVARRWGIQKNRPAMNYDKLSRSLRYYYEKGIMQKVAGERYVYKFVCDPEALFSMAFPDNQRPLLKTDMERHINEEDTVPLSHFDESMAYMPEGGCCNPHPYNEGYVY
# Summary of the method: as §1
sequence,measurement,setting,value
AATTGG,binding signal,FLI1,"1.38 fold enrichment (6-mer frequency, TF over GST control)"
same,binding signal,ELK1,"1.36 fold enrichment (6-mer frequency, TF over GST control)"
same,binding signal,GABPA,"1.31 fold enrichment (6-mer frequency, TF over GST control)"
same,binding signal,ERG,"1.34 fold enrichment (6-mer frequency, TF over GST control)"
same,binding signal,ELF1,"1.33 fold enrichment (6-mer frequency, TF over GST control)"
same,binding signal,EHF,"1.42 fold enrichment (6-mer frequency, TF over GST control)"
same,binding signal,SPI1,"1.4 fold enrichment (6-mer frequency, TF over GST control)"
same,binding signal,SPIB,"1.42 fold enrichment (6-mer frequency, TF over GST control)"
same,binding signal,ELK3,"1.48 fold enrichment (6-mer frequency, TF over GST control)"
same,binding signal,FEV,"1.43 fold enrichment (6-mer frequency, TF over GST control)"
same,binding signal,ETV5,"1.4 fold enrichment (6-mer frequency, TF over GST control)"
same,binding signal,HSF1,"1.2 fold enrichment (6-mer frequency, TF over GST control)"
same,binding signal,SPIC,"1.26 fold enrichment (6-mer frequency, TF over GST control)"
same,binding signal,ELF4,"1.38 fold enrichment (6-mer frequency, TF over GST control)"
same,binding signal,ELK4,"1.16 fold enrichment (6-mer frequency, TF over GST control)"
same,binding signal,ETV2,"1.2 fold enrichment (6-mer frequency, TF over GST control)"
same,binding signal,ELF3,"1.35 fold enrichment (6-mer frequency, TF over GST control)"
same,binding signal,CRX,"1.23 fold enrichment (6-mer frequency, TF over GST control)"
same,binding signal,ETV1,"1.39 fold enrichment (6-mer frequency, TF over GST control)"
